Assay results as given in PubChem BioAssay AID1508600 (Functional Genomics Laboratory (NCATS/FGL), 2020).
Out of some 53,000 sequences screened, about 3,700 (7%) were called active. This is one part of a sample in which actives are shown more often than they occur.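 How the source made its calls: active means gene knockdowns whose robust z-score for IL-1 alpha signal is at least 2 or at most -2, so actives lie on both sides; inactive means the rest.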

Assay: Components of the Cytosolic LPS Sensing Pathway: Gene Identification via Genome-wide siRNA Screen;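 further: robust z of the log signal after scaling to non-targeting control siRNA wells of the plate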
Conditions: RAW264.7 macrophages, IL-1a HTRF, actives lie on both sides, screened at 100 nM (by protocol), cells primed 5 h with Pam3CSK4 first
Summary of the method: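 Mouse macrophage line RAW264.7 is transfected with siRNA (100 nM final), grown 48h, primed with TLR ligand Pam3CSK4 5 h and given intracellular LipidA 24 h. IL-1a in supernatant is read by HTRF and viability by luminescence.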

| Sequence | z-score |
| --- | --- |
| CCUAGGUGUCACCAUGAACTT against Ssx9 | 2.02 (active) |
| GGACUUUGAUCAGCUGUCUTT against Tmem17 | -2.12 (active) |
| GGUACUAAAUCAAACAUCCTT against Angpt1 | 0.578 (inactive) |
| GGCACAGACUAAGGUAUAGTT against Adra2c | -1.51 (inactive) |
| CCAAGUUAGUGGAUGAAUGTT against Ugt2b35 | -0.555 (inactive) |
| GGUGGCUGAAGAUGUGACUTT against Ttyh1 | -3.46 (active) |
| GCUAUGAAGCAAUUGUGGATT against Fasn | -0.527 (inactive) |
| GGUGAAUGUGUGGAUUAUCTT against Itih2 | -0.684 (inactive) |
| CCAUCAGUUUCAUUAUUGGTT against Fpr-rs6 | -0.605 (inactive) |
| GGCUGAAAGAUUGUAUUGATT against Rwdd2b | -0.601 (inactive) |
| GGGAACCUCACCAUUAUCATT against Olfr769 | -0.413 (inactive) |
| GCAAAGACGAAAUGCCGAGTT against Ttc32 | -0.23 (inactive) |
| GGACAAGUGCCUCUCACCATT against Glis2 | -3.25 (active) |
| GCCUUCAGGACGAUUUAUUTT against Pla2g7 | 1.19 (inactive) |
| GGUUUUGAAAUUCCAGAAUTT against Nol9 | -0.22 (inactive) |
| GGUGUUUGAAGAGCUGACATT against Pde6b | -1.85 (inactive) |
| GCAUCUCUCUACCAUUGACTT against Frmd8 | 0.538 (inactive) |
| CCUAUAAGUGAACUGUGAUTT against Aig1 | -0.71 (inactive) |
| GGUCCAUUAGCUAAAUCUUTT against Mysm1 | 1.87 (inactive) |
| GCAACCUGUCCCUUCUUGATT against Olfr225 | 1.53 (inactive) |
| CGCCUACAGCUCUAUCUUATT against 2700062C07Rik | 1.05 (inactive) |
| GGUCAUCCUCAAGUCUCCUTT against Stmn3 | -2.28 (active) |
| GGAUCAGUACCCGUAUUUGTT against Plin2 | -2.38 (active) |

| Sequence | z-score |
| --- | --- |
| GCCACACAGUGUGAUCCAATT against Nrip2 | -1.33 (inactive) |
| GGAACAAUUGUUCCUGUGATT against Kcne1 | -2.04 (active) |
| GCGAUCAGCAAGCUAAGCCTT against Mettl2 | 0.117 (inactive) |
| GGCCAAUAGGACAUAUCUATT against Qprt | -0.443 (inactive) |
| GGAAGGAUAUUGGUUACCATT against Zmynd11 | -2.28 (active) |
| GGAGCCUAUCGCUUUACUCTT against Vps16 | 1.18 (inactive) |
| GGAUGCUGAGCUUUCUGACTT against Fchsd1 | 0.476 (inactive) |
| GGCAGAAUGGGCUUAUGUCTT against Trabd | -2.54 (active) |
| GGAUAAUUGAUCAUAGAGGTT against Ufm1 | -0.495 (inactive) |
| GCCCAAGACGAAAAGAUACTT against Mrpl9 | 0.662 (inactive) |
| GCAGGUUGAACGACAGCGUTT against Dph5 | -0.349 (inactive) |
| GGAUAUUCCUGGACUGACATT against Rps6 | -0.996 (inactive) |
| GGACUUCUCUGUGAAGAUGTT against Ctsf | -0.129 (inactive) |
| CCUUACACUAAGAAAAAGGTT against Rad50 | -0.0689 (inactive) |
| GGUCAAGGAGAUCACCUUCTT against Comp | -1.27 (inactive) |
| GCUACAGCUAUAUCGCUAUTT against Cnot8 | 0.625 (inactive) |
| GCCUUCCACUACCUUACGUTT against Kcnk3 | 0.067 (inactive) |
| GGUGAAGAUAGUAAUACGGTT against Apol7a | -1.02 (inactive) |
| GGAUAGGGAUUGGAGAUAUTT against Stn1 | 0.203 (inactive) |
| CCAUUCUUAUUGUUGAGAATT against Nek9 | -0.793 (inactive) |
| GGAAUUCAGUGAAUGUCAUTT against Gapvd1 | -2.28 (active) |
| GGUCAUCCCAUCUUACAAATT against 4933431E20Rik | 0.649 (inactive) |
| GGCUAGGUAAUCACUGGGUTT against Fate1 | 0.987 (inactive) |

| Sequence | z-score |
| --- | --- |
| GGCCUCUCAAAAUCUUCCUTT against Galnt11 | -1.46 (inactive) |
| GCUGCCUCUCACCAAGUAUTT against Creb3l3 | -1.43 (inactive) |
| GAGAGGGCAUAAUGGUUUUTT against H3c3 | 4.58 (active) |
| CGGCAGAAGGGUUUUUAUGTT against Rnf126 | -0.365 (inactive) |
| GCUAAACAGACAACUCAACTT against Rufy2 | 1.04 (inactive) |
| CCAAUACUACAUAAUGUCUTT against Abcc12 | -0.354 (inactive) |
| GGUGUGUGCAGGACUAAAUTT against Cacng3 | 0.955 (inactive) |
| GCGAAAGAUAUUGUGGAAGTT against Dixdc1 | -0.511 (inactive) |
| GGGAAUGUCUGAAAGUCCCTT against Klhdc10 | 0.66 (inactive) |
| GGGUUGGAACAAGGUAAUUTT against Usp16 | -0.546 (inactive) |
| GGAGUAACUAUUCCCAAUUTT against Herc1 | 1.41 (inactive) |
| GGGCCUUCAAAACGAGAAGTT against Cyp4f39 | 0.339 (inactive) |
| GGAAGAAUGUAAGUAUACCTT against Zscan12 | 1.68 (inactive) |
| GGGUGUUAGAAAUCAUUAUTT against Dgkd | 1.19 (inactive) |
| GGAUACAAAGAGAGUUGUCTT against Eif3c | 1.23 (inactive) |
| GGAGCAGUCUAUCUUUGGUTT against Dbn1 | 1.3 (inactive) |
| CCAAUGUGCGAGCAAAGAUTT against Arid5a | 2.48 (active) |
| CCACAAGCAGUGCUCUUUCTT against Cyp3a13 | -2.08 (active) |
| GCUGAGAGACUUGUGAAAUTT against Ndufb11 | 1.06 (inactive) |
| GGCUGCAUCUAUAACAUAATT against Olfr611 | -0.767 (inactive) |
| CCUGAAUUAUGUGUAACUUTT against Ywhab | -0.819 (inactive) |
| GGACCUCAACAUCCAGAGATT against Sema6b | -0.217 (inactive) |
| CGUGAUGGGACUUGAGAAGTT against Teddm1a | -0.454 (inactive) |
